Experiment [1] can be described thus: qHTS assay to identify small molecule antagonists of the retinoid-related orphan receptor gamma (ROR-gamma) signaling pathway - cell viability counter screen (AID 1159520). Note: nearly all actives have a fitted effect of over 50% in size. Note: potency is the fitted concentration of half-maximal effect. Summed up:
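Tet-on ROR gamma CHO cells (1,000/well) were plated 4 hr, given compounds in DMSO for 2 hr at 37 C, then induced with 1 uM final doxycycline for 16 hr. Viability was read as ATP by CellTiter-Glo luminescence after 30 min.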

The target of experiment [2] is Bile acid receptor (Homo sapiens) (UniProt Q96RI1). The experiment is described as follows: qHTS assay to identify small molecule agonists of the farnesoid-X-receptor (FXR) signaling pathway (AID 743220; active = well fitted activation curve with a large enough effect in the signal ratio in the repeat runs, not every such curve was filed as active; the % refers to the signal ratio). Summed up: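 FXR-UAS-bla HEK 293T cells carrying a UAS-driven beta-lactamase reporter were plated for 5 h at 37C/5% CO2, then exposed to DMSO-dissolved Tox21 10K compounds for 16 h at 37C. A LiveBLAzer B/G FRET substrate was loaded for 2 h at room temperature before fluorescence reading.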
In general terms: In qHTS, concentration-response curves come from the screen itself.

Experiment [3] can be described thus: qHTS assay to identify small molecule antagonists of the farnesoid-X-receptor (FXR) signaling pathway - cell viability counter screen (AID 743221; active = well fitted cell-killing curve with a large enough effect in the repeat runs, not every such curve was filed as active; note: nearly all actives have a fitted effect of over 50% in size; note: potency is the fitted concentration of half-maximal effect). Summed up:
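Compound effects on cell number were measured as CellTiter-Glo luminescence in HEK 293T cells expressing FXR-UAS-bla, after 16 h at 37 C with 50 uM CDCA (final).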

Experiment [4] deals with Vitamin D3 receptor (Homo sapiens) (UniProt P11473). Kind of experiment: qHTS assay to identify small molecule antagonists of the vitamin D receptor (VDR) signaling pathway (AID 743223; active = well fitted inhibition curve with a large enough effect in the signal ratio in the repeat runs, not every such curve was filed as active; the % refers to the signal ratio; note: potency is the fitted concentration of half-maximal effect). Summed up:
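Beta-lactamase activity in VDR-bla cells is measured by FRET substrate fluorescence (2 h, room temperature) after cells spend 16 h at 37C with test compound and 3 nM final 1alpha,25-dihydroxyvitamin D3.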

A short description of experiment [5]: qHTS assay to identify small molecule antagonists of the vitamin D receptor (VDR) signaling pathway - cell viability counter screen (AID 743225). Note: nearly all actives have a fitted effect of over 50% in size. Note: potency is the fitted concentration of half-maximal effect. Summed up: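 In this counter screen, VDR-bla HEK 293T cells receive test compound plus 3 nM final calcitriol for 16 h at 37C. Room-temperature steps of 2 h with the beta-lactamase substrate, then 30 min with CellTiter-Glo, precede the luminescence read.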

Experiment [6] can be described thus: qHTS assay to identify small molecule antagonists of the peroxisome proliferator-activated receptor delta (PPARd) signaling pathway - cell viability counter screen (AID 743213). Note: nearly all actives have a fitted effect of over 50% in size. Note: potency is the fitted concentration of half-maximal effect. Summed up: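 Same-well viability: cells pre-incubated 5 h, dosed with compound plus 300 nM L165041, kept 17 h at 37 C, FRET substrate 2 h RT, then CellTiter-Glo 30 min RT and luminescence.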

A short description of experiment [7]: qHTS assay to identify small molecule agonists of the vitamin D receptor (VDR) signaling pathway - cell viability counter screen (AID 743224). Note: nearly all actives have a fitted effect of over 50% in size. Note: potency is the fitted concentration of half-maximal effect. A digest of the protocol: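 In parallel with the bla FRET readout, cytotoxicity toward VDR-bla cells after 16 h compound exposure was assessed by CellTiter-Glo, with luminescence recorded after a 30 min room-temperature incubation.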

Experiment [8] addresses Peroxisome proliferator-activated receptor delta (Homo sapiens) (UniProt Q03181). Kind of experiment: qHTS assay to identify small molecule agonists of the peroxisome proliferator-activated receptor delta (PPARd) signaling pathway (AID 743212; calls by dose curve;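 note: HEK293H cells with PPARd UAS beta-lactamase reporter GeneBLAzer system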). Summed up:
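Beta-lactamase reporter read by fluorescence (LiveBLAzer B/G FRET, 2 h, room temperature). Test agents, in DMSO, incubated at 37 C with PPARd-bla HEK293H cells.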

The target is the same in experiment [9]. The experiment is described as follows: qHTS assay to identify small molecule antagonists of the peroxisome proliferator-activated receptor delta (PPARd) signaling pathway (AID 743215; active = well fitted inhibition curve with a large enough effect in the signal ratio in the repeat runs, not every such curve was filed as active; the % refers to the signal ratio;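 note: cells stimulated with agonist L165041 at 300 nM final during compound exposure; series mostly up to about 62 µM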). A digest of the protocol: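 Fluorescence from cleaved LiveBLAzer B/G FRET substrate (2 h, room temperature) reports PPARd-driven beta-lactamase in HEK293H UAS-bla cells. Cells had been treated 17 h at 37 C with compound plus 300 nM final L165041.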

Experiment [10] deals with Bile acid receptor (Homo sapiens) (UniProt Q96RI1). Kind of experiment: qHTS assay to identify small molecule antagonists of the farnesoid-X-receptor (FXR) signaling pathway (AID 743217; active = well fitted inhibition curve with a large enough effect in the signal ratio in the repeat runs, not every such curve was filed as active; the % refers to the signal ratio). Summed up: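 FRET fluorescence after 2 h room-temperature LiveBLAzer loading gives the readout. Prior step: FXR-bla HEK 293T cells, seeded and incubated 5 h, received test compounds plus 50 uM final CDCA for 16 h at 37 °C.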

Structures are written as SMILES. Records with an inconclusive call do not appear. Values without a mark were called inactive. Calls of active or inactive are those of the source. Unless noted, calls come from the whole dose curve; as a rule, active = well fitted curve in the direction sought with a large enough effect in the repeat runs; inconclusive = weak or mixed curves; inactive = no such curve, though single readings can be large; an effect the other way counts as inactive or inconclusive.
% is set by controls: 0 for no effect and ±100 for the full control effect.

Chain of Vitamin D3 receptor (Homo sapiens) (P11473 whole entry, looked up): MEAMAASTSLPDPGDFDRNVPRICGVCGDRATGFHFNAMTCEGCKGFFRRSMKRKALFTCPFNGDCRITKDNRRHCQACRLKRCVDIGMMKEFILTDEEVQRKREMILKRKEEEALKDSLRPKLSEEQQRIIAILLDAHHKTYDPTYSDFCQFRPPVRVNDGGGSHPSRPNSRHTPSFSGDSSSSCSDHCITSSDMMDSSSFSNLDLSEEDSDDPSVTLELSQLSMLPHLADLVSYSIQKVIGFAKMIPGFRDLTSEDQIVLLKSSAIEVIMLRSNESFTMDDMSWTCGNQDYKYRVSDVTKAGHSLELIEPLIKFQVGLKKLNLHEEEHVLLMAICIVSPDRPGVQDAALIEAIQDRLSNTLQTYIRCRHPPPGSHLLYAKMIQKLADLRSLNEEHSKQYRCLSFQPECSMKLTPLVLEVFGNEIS
Chain of Peroxisome proliferator-activated receptor delta (Homo sapiens) (Q03181 whole entry, looked up): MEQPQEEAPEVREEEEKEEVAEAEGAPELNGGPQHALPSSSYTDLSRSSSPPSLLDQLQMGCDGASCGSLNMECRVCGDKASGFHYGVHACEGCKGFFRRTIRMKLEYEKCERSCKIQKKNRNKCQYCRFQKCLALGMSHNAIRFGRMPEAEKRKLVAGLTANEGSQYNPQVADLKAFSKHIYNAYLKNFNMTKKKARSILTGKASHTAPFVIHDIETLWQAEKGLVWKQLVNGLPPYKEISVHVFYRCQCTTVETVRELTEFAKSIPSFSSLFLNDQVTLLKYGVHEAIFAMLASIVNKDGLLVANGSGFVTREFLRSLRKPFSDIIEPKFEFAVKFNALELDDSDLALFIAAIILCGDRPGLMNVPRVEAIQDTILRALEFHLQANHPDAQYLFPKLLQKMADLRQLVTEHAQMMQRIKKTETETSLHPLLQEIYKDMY
Chain of Bile acid receptor (Homo sapiens) (Q96RI1 whole entry, looked up): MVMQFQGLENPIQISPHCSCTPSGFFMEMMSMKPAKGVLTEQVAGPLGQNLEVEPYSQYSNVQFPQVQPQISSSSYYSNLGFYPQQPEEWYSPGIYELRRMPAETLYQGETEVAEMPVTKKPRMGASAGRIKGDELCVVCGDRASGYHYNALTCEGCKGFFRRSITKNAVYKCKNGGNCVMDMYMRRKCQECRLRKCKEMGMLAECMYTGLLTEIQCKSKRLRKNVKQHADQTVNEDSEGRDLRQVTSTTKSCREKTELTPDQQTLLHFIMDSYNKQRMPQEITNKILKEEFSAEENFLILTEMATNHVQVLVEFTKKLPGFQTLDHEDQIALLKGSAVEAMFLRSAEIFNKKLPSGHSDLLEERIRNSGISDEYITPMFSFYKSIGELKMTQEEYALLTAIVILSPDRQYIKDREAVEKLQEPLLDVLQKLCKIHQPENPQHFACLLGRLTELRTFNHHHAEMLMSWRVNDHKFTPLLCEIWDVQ

Turning to `CC1CCC(C(C)(C)O)CC1` (stereo not drawn), the Potency entry in [1] was “inactive”.

With `c1ccc(-c2ccccc2-c2ccccc2)cc1`, in experiment [1], the Potency entry is “inactive”.

With `Nc1c(Br)cc([N+](=O)[O-])cc1Br`, the Potency entry in [1] was “inactive”.

For the molecule `O=C1c2ccccc2C(=O)c2c(Cl)cccc21`, in [1], the Potency result was “inactive”.

For the molecule `CC(C=O)c1ccccc1` (stereo not drawn), the Potency entry in experiment [1] was “inactive”.

As for `[Cl][Eu]([Cl])[Cl]`, in [1], the Potency result was “inactive”.

Turning to `Nc1ccc2c(S(=O)(=O)O)cccc2c1S(=O)(=O)O`, the Potency entry in [1] is “inactive”.

Consider `CC(C)(C)c1cc(CCC(=O)OCCSCCOC(=O)CCc2cc(C(C)(C)C)c(O)c(C(C)(C)C)c2)cc(C(C)(C)C)c1O`, for which the Potency result in [1] is “inactive”.

Turning to `O=C(Nc1ccc([N+](=O)[O-])cc1)Nc1ccc([N+](=O)[O-])cc1` (tested in a mixture with another compound), the Potency entry in [1] is “inactive”.

For `CN1CCN(C)CC1`, the Potency result in experiment [1] is “inactive”.

As to `CCc1c(C)cc(N)c(CC)c1N`, in [1], the Potency result is “inactive”.

For the molecule `CCCC(C)C=O` (stereo not drawn), the Potency result in experiment [1] was “inactive”.

On to `Cc1ccc(S(=O)(=O)C(I)I)cc1`, for which the Potency in experiment [1] was 17.2 µM (active).

Turning to `Oc1ccc(C2(c3ccc(O)c(C4CCCCC4)c3)CCCCC2)cc1C1CCCCC1`, in experiment [1], the Potency is 24.3 µM (active).

On to `CC(C)C(=O)C(C)C`, for which the Potency result in [1] was “inactive”.

As to `NCc1ccco1`, the Potency result in experiment [1] is “inactive”.

With `O=C1CCC(=O)N1`, in experiment [1], the Potency result is “inactive”.

`Cc1c(Cl)c(=O)oc2cc(O)ccc12`: the Potency result in experiment [1] is “inactive”.

Regarding `C=COCCCC`, in [1], the Potency result was “inactive”.

Consider `CO[Si](OC)(c1ccccc1)c1ccccc1`, for which the Potency entry in experiment [1] is “inactive”.

Take `CCN(CC)c1ccc(N=Nc2ccccc2)cc1`: the Potency result in [1] is “inactive”.

For the molecule `CCOC(=O)[C@H](O)[C@@H](O)C(=O)OCC`, the Potency entry in experiment [1] is “inactive”.

Turning to `C=CC(=O)OCCOC1C2CCC1C1CC=CC12` (stereo not drawn), in experiment [1], the activity, negative = cytotoxicity is 1.32% [at 19 µM].

For `O=c1cc[nH]cc1`, the Potency entry in experiment [1] was “inactive”.

As for `CSc1nnc(C(C)(C)C)c(=O)[nH]1`, the Potency entry in experiment [1] was “inactive”.

Consider `C=C(C)C1CCC(C)CC1O` (stereo not drawn), for which, in [1], the Potency result was “inactive”.

Take `[Cl][Dy]([Cl])[Cl]`: the Potency entry in [1] was “inactive”.

For the molecule `Cn1c(=O)[nH]c2ncn(C)c2c1=O`, the Potency entry in [1] was “inactive”.

As for `O=C1C=CC(=O)N1c1cccc(N2C(=O)C=CC2=O)c1`, in experiment [1], the Potency was 12.2 µM (active).

Consider `CCc1cccc(C)c1N(C(=O)C(=O)O)C(C)COC` (stereo not drawn), for which the Potency result in experiment [1] was “inactive”.

`CC/C(=C(/c1ccc(O)cc1)c1ccc(OCCN(C)C)cc1)c1ccccc1`: the Potency in [1] was 40.3 µM (active).

Take `[Cl][Sc]([Cl])[Cl]`: the Potency entry in experiment [1] is “inactive”.

`CCN(CC)c1ccc(C=O)cc1`: the Potency result in experiment [1] is “inactive”.

On to `CC1(C)[C@H]2CC[C@]1(C)C(=O)C2`, for which the Potency result in experiment [1] was “inactive”.

For the molecule `O=[N+]([O-])c1ccc(O)c2ncccc12`, the molecule was classed as inactive in experiment [2]. The Potency entry in experiment [3] and in experiment [5] was “inactive” each time. Moreover, the Potency is 9.52 µM (active) in experiment [4] and 23.7 µM (active) in experiment [1].

`Cc1cc(F)ccc1-c1cc(N2CC[C@@H](O)[C@H]2CO)ncc1N(C)C(=O)C(C)(C)c1cc(C(F)(F)F)cc(C(F)(F)F)c1`: the Potency in experiment [6] was 13.6 µM (active); in experiment [3], 15.3 µM (active); in experiment [4], 21.5 µM (active); in [7], 10.8 µM (active); in experiment [5], 13.6 µM (active); in experiment [1] it was 53.6 µM (active).

Take `S=C1NC=NC2N=CNC12` (stereo not drawn): the result in experiment [2] was inactive. The Potency entry in [4] was “inactive”. Besides, the Potency in [7] was 3.09 µM (active); in experiment [5], 7.77 µM (active).

Consider `CC1=C(/C=C/C(C)=C/C=C/C(C)=C\C(=O)O)C(C)(C)CCC1`, for which the Potency result in [6], in [7] and in [5] was “inactive” each time.

For `C=CCc1cc(S(=O)(=O)c2ccc(O)c(CC=C)c2)ccc1O`, the Potency entry in [3], in [4], in experiment [5] and in experiment [1] was “inactive” each time.

For the molecule `CCCCCN=C(N)N/N=C/c1c[nH]c2ccc(OC)cc12`, the Potency in experiment [6] is 33.5 µM (active); in [3] it was 29.8 µM (active); in experiment [4], 13.4 µM (active); in experiment [7], 29.8 µM (active); in experiment [5] it was 16.9 µM (active); in experiment [1] it was 26.6 µM (active).

Take `CCC(C)(C)c1ccc(CC(C)CN2C[C@@H](C)O[C@@H](C)C2)cc1` (stereo partly drawn): the result in experiment [8] was inactive. The Potency entry in [6], in [9], in experiment [3] and in experiment [4] was “inactive” throughout.

Consider `C=C1C(CCl)(CCl)C2(Cl)C(Cl)C(Cl)C1(Cl)C2(Cl)Cl` (stereo not drawn), for which the Potency was 21.6 µM (active) in experiment [7], 48.4 µM (active) in experiment [5] and 60.4 µM (active) in [1].

Take `CCCCCCCC/C=C\CCCCCCCC(=O)N(CCO)CCO`: the Potency result in experiment [6], in experiment [9], in experiment [10], in [4] and in [5] was “inactive” in each case. The Potency in [7] is 43.5 µM (active).

Regarding `CN1CC[C@H](c2c(O)cc(O)c3c(=O)cc(-c4ccccc4Cl)oc23)[C@H](O)C1`, the Potency result in experiment [6], in experiment [3] and in experiment [5] was “inactive” in each case. In addition, the Potency in experiment [1] is 0.237 µM (active).

As for `O=C1OC(=O)c2cc(-c3ccc4c(c3)C(=O)OC4=O)ccc21`, the Potency in experiment [6] is 54.9 µM (active); in [7], 38.9 µM (active). The Potency entry in experiment [3], in experiment [4], in [5] and in experiment [1] was “inactive” throughout.

For `O=C1CCCCCCCCCCCCCC1`, the result in [8] was inactive. For the same molecule, the Potency entry in experiment [6], in experiment [9], in [3], in experiment [4], in [7] and in experiment [5] was “inactive” in each case.
